Source: PubChem
An excerpt weighted towards active compounds, which were near 18% of everything screened.
HepG2 viability: counter-screen for TGF-b inhibitors: cytotoxicity in HepG2 cells; HepG2 CAGA-GFP viability, ATP luminescence, 18 h; Potency, µM (doses to about 46.1 µM), most hits filed as cytotoxic; 410,000 tested, 0.76% active; AID 588856
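HepG2 CAGA-GFP cells (1000/well, DMEM with 1% FBS) received compound, then TGF-beta at 500 pg/mL final, and were incubated 18 hours at 37 degrees C. Viability was read by CellTiter-Glo luminescence. Media-only wells were set as complete cell-killing and DMSO as no toxicity.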
TGFb SMAD3 inh: blocks TGF-b signaling. AID 588855. Potency, µM (top dose mostly 46.1 µM), most hits filed as inhibitors. HepG2 CAGA-GFP TGF-b/SMAD3 reporter, GFP fluorescence, 18 h; TGF-beta stimulated, 500 pg/mL final. 410,000 tested, 1.2% active; further: nearly all actives have a fitted effect of over 65% in size
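HEPG2 CAGA-GFP cells (1000/well, DMEM with 1% FBS) were pre-incubated 2 h at 37 degrees C, given compound by pin tool, then stimulated with TGF-beta at 500 pg/mL final for 18 h before per-cell GFP fluorescence imaging.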
TDP1 cell CPT: growth inhibition of DT40 Tdp1-/-;hTDP1 cells with camptothecin (screen for TDP1 inhibitors); chicken DT40 Tdp1-/-;hTDP1 cells + 20 nM CPT, ATP luminescence, 48 h; Potency, µM (top dose mostly 46.2 µM), usual class: inhibitors; 420,000 tested, 12% active; AID 686979; further: nearly all actives have a fitted effect of over 55% in size
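Chicken DT40 Tdp1-/- cells stably complemented with human TDP1 were seeded at 400 cells/well in medium containing 20 nM camptothecin, exposed to pin-transferred compounds, and grown at 37 °C for at least 48 hr. Viability was read as ATP luminescence.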
IL1B secr inh: blocks inflammasome-driven IL-1 beta release; THP-1 LPS/ATP IL-1B secretion, AlphaLISA, 16 h; hits give low values; activity change, % at 57.5 µM; 360,000 tested, 4.7% active; in the data active means activity change below about -50%; inconclusive means mostly about -30% to -49%
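Secreted IL-1B measured by AlphaLISA bead assay after 16 h compound exposure of THP-1 cells; compounds (final up to 57.5 uM) added 1 h before LPS (250 ng/mL) and ATP (1.25 mM) stimulation; lower signal means less secretion.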
TDP1 inh: inhibitors of human tyrosyl-DNA phosphodiesterase TDP1 | Potency, µM (series often up to 130 µM), most hits filed as inhibitors | recombinant TDP1, AlphaScreen DNA substrate cleavage | Q9NUW8 | 350,000 tested, 0.28% active; further: nearly all actives have a fitted effect of over 40% in size
Target sequence (Q9NUW8 whole entry, looked up): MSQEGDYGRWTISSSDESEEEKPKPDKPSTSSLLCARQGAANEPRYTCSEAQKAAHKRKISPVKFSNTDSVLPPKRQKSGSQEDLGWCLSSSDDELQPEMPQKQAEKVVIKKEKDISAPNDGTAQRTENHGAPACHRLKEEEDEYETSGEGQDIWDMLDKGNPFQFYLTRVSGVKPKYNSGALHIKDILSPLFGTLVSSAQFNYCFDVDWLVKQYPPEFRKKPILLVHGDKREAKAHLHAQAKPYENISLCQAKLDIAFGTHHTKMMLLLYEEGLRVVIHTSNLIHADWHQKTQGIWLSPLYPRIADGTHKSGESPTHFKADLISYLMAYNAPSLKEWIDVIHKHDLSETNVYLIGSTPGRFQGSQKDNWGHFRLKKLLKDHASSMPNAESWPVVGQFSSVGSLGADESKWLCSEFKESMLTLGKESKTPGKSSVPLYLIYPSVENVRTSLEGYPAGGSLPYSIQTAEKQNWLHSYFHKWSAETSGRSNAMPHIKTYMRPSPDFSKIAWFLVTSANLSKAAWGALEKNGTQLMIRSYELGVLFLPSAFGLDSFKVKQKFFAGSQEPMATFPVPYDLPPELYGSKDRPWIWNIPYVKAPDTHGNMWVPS
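Steps: enzyme plus compound, 15 min RT; add biotin/phosphotyrosine-FITC oligonucleotide (15 nM final), react 5 min; add donor/acceptor beads (10 ug/ml final), 10 min; read AlphaScreen. Tdp1 at 1 nM final.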
TDP1 cell noCPT: qHTS for Inhibitors of human tyrosyl-DNA phosphodiesterase 1 (TDP1): qHTS in cells in absence of CPT; AID 686978, 2013; 420,000 tested, 15% active; DT40 Tdp1-/- hTDP1 cells, no CPT, ATP luminescence, 48 h; Potency, µM (series often up to 46.2 µM), most hits filed as inhibitors; further: nearly all actives have a fitted effect of over 55% in size
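Chicken DT40 Tdp1-/- cells complemented with human TDP1, screened without camptothecin (DMSO vehicle only), 400 cells/well. Compounds pin-transferred, cells incubated at 37 °C for at least 48 hr. Growth read as ATP-dependent luminescence (CellTiter-Glo, 30 min at RT).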
A number is an active result; - = inactive; ? = inconclusive; . = no result shown; ! = not active in a repeat; [ ] = another dose, or the depositor's remark. Unless noted, the call rests on the fitted dose curve; in most records, active means well fitted curve in the direction sought with a large enough effect; inconclusive means small, poorly fitted or top-dose-only effect, or another doubt; inactive means no such curve, though single readings can be large; an effect the other way counts as inactive or inconclusive.

SMILES	HepG2 viability	TGFb SMAD3 inh	TDP1 cell CPT	IL1B secr inh	TDP1 inh	TDP1 cell noCPT
CCOC(=O)c1ccc(NC(=S)NCc2ccc(F)cc2)cc1	-	?	?	-	.	?
CCN(CC)S(=O)(=O)c1ccc(OC)c(NC(=O)C(C)Oc2ccc3c(C)cc(=O)oc3c2)c1 (configuration not stated)	-	-	?	-	-	18.4µM
O=C(C1=COCCO1)N1CCN(C(c2ccccc2)c2ccccc2)CC1	-	-	-	-	-	?
Cc1ccccc1-c1cc2nc(NCCc3ccncc3)n(C)c(=O)c2s1	-	-	16µM	-	.	15µM
CCOC(=O)CN(C)Cc1cn(C)nc1-c1ccc(Oc2ccccc2)cc1	-	-	?	-	-	13µM
CN1CCN(C(=O)c2ccc(CNS(=O)(=O)c3cccc(Cl)c3)cc2)CC1	-	-	-	-	-	-
CCN(CC)C(CNC(=O)c1cc(=O)[nH]c2ccccc12)c1ccccc1Cl (configuration not stated)	-	-	-	-	.	-
COc1cccc(-n2c(SCC(=O)N3CCCc4ccccc43)nc3c([nH]c4ccccc43)c2=O)c1	-	-	?	.	-	?
O=C(Nc1cc(Cl)ccc1Cl)c1cc([N+](=O)[O-])cc(Br)c1O	-	?	-	.	-	-
CCCCOC(=O)/C=C/c1ccc(OC(=O)OC)c(OC(=O)OC)c1	-	-	7.3µM	-	-	9.2µM
COCCN(Cc1cc2cc(C)cc(C)c2nc1Cl)C(=O)Nc1ccccc1	-	?	4.61µM	-	-	3.26µM
N#CC1=CN(Cc2ccccc2)C=C(/C=N/Nc2ccccc2)C1	-	-	?	-80	-	?
O=C(NC(=S)NNC(=O)c1ccccc1O)c1ccc(F)cc1	-	-	?	-	.	?
CCOc1ccc(Cl)cc1-c1cc(C(=O)NC(C)C)[nH]n1	-	-	?	-	.	?
COCCNC(=O)CN1C(=O)NC2(CCOc3ccccc32)C1=O (configuration not stated)	-	-	-	-	-	-
O=C(NCCc1ccccc1)c1ccc(-c2ccc(F)c(F)c2)c2ccoc12	-	-	16µM	-	.	4.1µM
CCOC(=O)c1c(CN(C)C)n(C)c2c(O)c(N=NC(N)=O)c3ccc(Br)cc3c12	-	?	?	-	.	14.6µM
O=C(Cc1ccc(Cl)cc1)NCCS(=O)(=O)N1CCN(c2ccccc2F)CC1	-	?	5.17µM	-	.	5.8µM
CC(C)(C)NC(=O)C(c1ccc(-c2ccccc2)cc1)N(C[C@H]1CC[C@@H]([C@@H]2CC[C@H](CO)O2)O1)C(=O)c1ccccc1F (some centres not stated)	-	?	29µM	-63	-	16µM
COc1cccc(NC(=O)c2c(-c3ccc(C)cc3)nnc3ccccc23)c1	-	-	?	.	-	-
COc1ccc(-c2nnc(SCC(=O)c3[nH]c(C)c(C(C)=O)c3C)o2)cc1	-	-	13µM	-	-	18.4µM
Cc1c(Cl)cccc1NC(=S)NC1CCN(Cc2ccccc2)CC1	-	?	?	-73	-	?
CCOCCCNC(=O)c1c(N)n(-c2ccc(S(N)(=O)=O)cc2)c2nc3ccccc3nc12	-	-	-	-	-	-
Cc1sc(N/N=C/c2cccs2)nc1-c1ccccc1	-	?	?	-	-	18µM
COc1ccc(NC(=O)N2CCCC3(CCN(C(C)=O)CC3)C2)cc1	.	.	-	.	.	-
SMILES	HepG2 viability	TGFb SMAD3 inh	TDP1 cell CPT	IL1B secr inh	TDP1 inh	TDP1 cell noCPT
Cc1coc(NC(=O)CSc2nc(-c3ccc(Cl)cc3)cc(C(F)(F)F)c2C#N)n1	-	-	21µM	-	-	?
CCOC(=O)[C@]12CCCC=C1N(CCC1=CCCCC1)C(=O)[C@H](CC(=O)NCC13CC4CC(CC(C4)C1)C3)C2	.	.	?	-	.	?
C=CCCCCCC	.	.	.	.	-	.
COc1ccc(/C=N/NC(=O)C2C(C=C(Cl)Cl)C2(C)C)c(OC)c1 (configuration not stated)	-	-	?	-	-	?
CCC(=O)N1CCN(c2ccccc2NC(=O)COc2cc(C)ccc2C(C)C)CC1	-	?	16µM	-95	-	23µM
COc1ccc(-c2cn3c(n2)sc2cc(C(=O)NCCC4=CCCCC4)ccc23)cc1	-	-	?	.	-	13µM
O=c1c(-c2ccc(F)cc2)nc2cncnc2n1Cc1ccc(F)cc1	.	.	-	.	.	-
COc1ccc(Cl)cc1C(=O)OCC(=O)c1ccc[nH]1	-	-	-	?	-	-
Cc1cccc(NC(=O)c2cc(-c3ccc(C)s3)nc3ccccc23)n1	-	?	18µM	-	-	13µM
Cc1ccc(C(=O)N2CCc3ccccc32)cc1C	-	-	-	-	.	?
COc1ccc(C2c3ccc(O)cc3Oc3ncn4nc(-c5ccncc5)nc4c32)cc1OC (configuration not stated)	-	-	?	-70.3	-	23.1µM
COc1cc(/C=C/C(O)=C/C(=O)/C=C/c2ccc(O)cc2)ccc1O	-	?	18µM	-97	-	?
CCSc1ccccc1C(=O)Nc1ccc(S(=O)(=O)NC(C)=O)cc1	-	-	-	-	-	-
O=C1CCCc2ccccc2N1Cc1ccccc1	-	-	13µM	-	-	12µM
C=C(C)CNC(=S)NNC(=O)CCn1c2cc(Cl)ccc2c2ccc(Cl)cc21	-	?	-	-	-	?
CC(NC(=O)C(C)(C)C)C(c1cccs1)N1CCOCC1 (configuration not stated)	-	-	-	-	-	-
CCN1CCN(c2ccc(S(=O)(=O)N3CCOCC3)cc2NC(=O)/C=C/c2ccc(OC)cc2OC)CC1	-	-	26µM	-	-	?
COc1ccc(NC(=O)c2oc3ccccc3c2NC(=O)COc2ccccc2OC)c(OC)c1	-	-	-	-	-	-
CN(Cc1ccccc1Cl)C(=O)C1CCC(=O)N(C2CCCCCC2)C1 (configuration not stated)	-	-	?	-	.	?
COc1ccc(S(=O)(=O)N2CCOCC2)cc1NC(=O)c1ccc(S(=O)(=O)N2CCCCC2)cc1	-	-	11.6µM	-	.	?
Clc1cccc(CSc2nc(NCCc3ccccc3)c3ccccc3n2)c1	-	-	?	.	-	?
